According to the antibiotic and cytotoxicity screens of Wong et al. (2023):
The whole screen tested about 39,000 compounds, of which about 3,300 (8.5%) were called active. What follows is part of a selection rich in actives, with near analogues and random picks from the rest.

Tested on: HepG2
Assay: cytotoxicity call (relative viability < 0.9)
Details: 10 µM

SMILES	cytotoxicity call
OCc1cn(-c2ccccc2)nn1	inactive
COc1ccc(CN(C)C[C@@H]2Oc3ccc(NS(=O)(=O)c4cn(C)cn4)cc3C(=O)N([C@H](C)CO)C[C@@H]2C)cc1	inactive
[N-]=[N+]=Nc1ccccc1C[C@@]1(C(=O)N2CCCCC2)N=C(c2ccc(OCCCO)cc2)O[C@@H]1c1ccccc1	inactive
C[Si](C)(C)O[Si](C)(C)O[Si](C)(C)C	inactive
C[C@@H]1CN([C@H](C)CO)C(=O)c2cc(NC(=O)Nc3cccc4ccccc34)ccc2O[C@H]1CN(C)Cc1ccc(-c2ccccc2)cc1	active
C[C@@H]1CN([C@H](C)CO)C(=O)Cc2cc(NS(=O)(=O)c3cn(C)cn3)ccc2O[C@H]1CN(C)Cc1ccc(C(=O)Nc2ccccc2N)cc1	inactive
Cc1noc(C)c1NC(=O)N(C)C[C@@H]1Oc2ccc(NS(=O)(=O)c3cn(C)cn3)cc2CC(=O)N([C@@H](C)CO)C[C@@H]1C	inactive
C[C@H](CO)N1C[C@H](C)[C@@H](CN(C)Cc2ccc(Oc3ccccc3)cc2)Oc2c(NC(=O)Nc3ccccc3)cccc2C1=O	inactive
COc1ccc(NC(=O)N(C)C[C@@H]2OCc3ccccc3-c3c(n(C)c4ccccc34)C(=O)N([C@@H](C)CO)C[C@@H]2C)cc1	inactive
C[C@H]1CN([C@@H](C)CO)C(=O)Cc2cc(NC(=O)CCCCCC(=O)Nc3ccccc3N)ccc2O[C@@H]1CN(C)Cc1ccc(-c2ccccc2)cc1	inactive
Cc1noc(C)c1S(=O)(=O)Nc1ccc2c(c1)C(=O)N([C@H](C)CO)C[C@@H](C)[C@@H](CN(C)C(=O)Nc1ccc(F)cc1)OCCCC[C@@H](C)O2	inactive
CC1(C)CC(NC(=O)c2ccc(Cl)c(S(=O)(=O)N(Cc3ccccc3)c3ccccc3)c2)CC(C)(C)N1	active
OCc1ccc(O[C@@H]2O[C@H](CO)[C@@H](O)[C@H](O)[C@H]2O)cc1	inactive
COCC#Cc1cnc2c(c1)C(=O)N([C@H](C)CO)C[C@H](C)[C@@H](CN(C)C(=O)Nc1ccc(OC)cc1)O2	inactive
Cc1ccc(S(=O)(=O)Nc2ccc3c(c2)C(=O)N([C@H](C)CO)C[C@H](C)[C@H](CN(C)S(=O)(=O)c2ccc(Cl)cc2)OCCCC[C@@H](C)O3)cc1	inactive
COCC(=O)N(C)C[C@@H]1Oc2cc(C#C[C@H](C)O)ccc2S(=O)(=O)N([C@@H](C)CO)C[C@@H]1C	inactive
COc1ccc(CN(C)C[C@H]2OCCCC[C@@H](C)Oc3ccc(NS(=O)(=O)c4c(C)noc4C)cc3C(=O)N([C@H](C)CO)C[C@@H]2C)cc1	inactive
CCc1nc2ccc(C(=O)NC3CCN(Cc4ccccc4)CC3)cn2c1N(C)Cc1cc2ccccc2s1	active
C[C@H](CO)N1C[C@H](C)[C@@H](CN(C)C(=O)NC2CCCCC2)OCCCC[C@H](C)Oc2ccc(NC(=O)c3ccccc3)cc2C1=O	active
Cc1cc(C(=O)Nc2ccc3c(c2)C(=O)N(C)[C@@H]2CC[C@@H](CC(=O)NCC(F)(F)F)O[C@H]2CO3)no1	inactive
C[C@H]1CN([C@@H](C)CO)C(=O)c2cccc(NC(=O)Nc3ccc(F)cc3)c2O[C@H]1CN(C)Cc1ccc(C(=O)Nc2ccccc2N)cc1	active

SMILES	cytotoxicity call
C[C@H]1CN([C@@H](C)CO)C(=O)c2cccc(NC(=O)Nc3ccc(C(F)(F)F)cc3)c2O[C@@H]1CN(C)C(=O)Nc1ccc(F)cc1	inactive
Cc1ccc(S(=O)(=O)Nc2ccc3c(c2)CC(=O)N([C@@H](C)CO)C[C@H](C)[C@H](CN(C)Cc2ccc(C(F)(F)F)cc2)O3)cc1	inactive
Cc1cc(OCCCS(C)(=O)=O)cc(C)c1-c1cccc(COc2ccc3c(c2)OC[C@H]3CC(=O)O)c1	active
CCCCc1ccc(CC(=O)O)cc1	active
CNCc1cc(C)nn1C	inactive
C[C@H](CO)N1C[C@H](C)[C@@H](CN(C)Cc2ccc(-c3ccccc3)cc2)Oc2ccc(NC(=O)Nc3cccc4ccccc34)cc2C1=O	inactive
O=C(C[C@H]1CC[C@H]2[C@@H](COC[C@H](O)CN2S(=O)(=O)c2cccc(F)c2)O1)NCCCN1CCOCC1	inactive
COc1ccc(CN(C)C[C@@H]2OCCCC[C@H](C)Oc3ccc(NS(=O)(=O)c4ccc(C)cc4)cc3C(=O)N([C@H](C)CO)C[C@H]2C)cc1	inactive
C[C@H](CO)N1C[C@H](C)[C@H](CN(C)C(=O)c2ccccc2)OCCCC[C@H](C)Oc2ccc(NC(=O)Nc3cccc4ccccc34)cc2C1=O	inactive
CCc1nc2ccc(C(=O)NCCCN3CCCC3=O)cn2c1N(CC)C(=O)NCCc1ccccc1	inactive
O=C(CCCCCCC(=O)Nc1ccccc1O)N/N=C/[C@H](O)[C@@H](O)[C@H](O)CO	inactive
C[C@@H]1CN([C@H](C)CO)S(=O)(=O)c2ccc(C3=CCCCC3)cc2O[C@@H]1CN(C)C(=O)C1CCOCC1	inactive
C[C@H](CO)N1C[C@H](C)[C@H](CN(C)C(=O)Nc2ccc(C(F)(F)F)cc2)Oc2ccc(NC(=O)C3CCCCC3)cc2C1=O	inactive
C[C@@H]1CCCCO[C@@H](CN(C)Cc2ccncc2)[C@H](C)CN([C@H](C)CO)C(=O)c2cc(NC(=O)Nc3ccccc3)ccc2O1	inactive
O=C(CN1CCOCC1)NCC[C@H]1CC[C@H](NS(=O)(=O)c2ccc(Cl)cc2)[C@@H](CO)O1	inactive
C[C@@H]1CN([C@H](C)CO)C(=O)c2cccc(NS(=O)(=O)c3cccs3)c2O[C@@H]1CN(C)S(=O)(=O)c1cccs1	inactive
C[C@@H]1CN([C@@H](C)CO)C(=O)c2cc(NC(=O)Nc3ccc4c(c3)OCO4)ccc2O[C@@H](C)CCCCO[C@@H]1CN(C)C(=O)Cc1ccccc1	inactive
C[C@H](CO)N1C[C@H](C)[C@H](CN(C)Cc2ccc(C(=O)Nc3ccccc3N)cc2)OCCCC[C@H](C)Oc2ccc(N(C)C)cc2C1=O	inactive
C[C@@H]1CN([C@H](C)CO)C(=O)c2cc(Br)cnc2O[C@H]1CN(C)C(=O)Nc1ccccc1F	inactive
C[C@@H]1CCCCO[C@@H](CN(C)C(=O)NC2CCCCC2)[C@@H](C)CN([C@H](C)CO)C(=O)c2cc(NC(=O)Nc3ccc(F)cc3)ccc2O1	inactive
O=C(C[C@H]1C=C[C@H](NC(=O)C2CC2)[C@@H](CO)O1)NCCCN1CCOCC1	inactive

SMILES	cytotoxicity call
C[C@H](CO)N1C[C@H](C)[C@@H](CN(C)S(=O)(=O)c2cn(C)cn2)Oc2ccc(NS(C)(=O)=O)cc2C1=O	inactive
COc1ccc(NC(=O)N(C)C[C@H]2Oc3c(NS(=O)(=O)c4cn(C)cn4)cccc3C(=O)N([C@H](C)CO)C[C@@H]2C)cc1	inactive
c1nc(N2CCOCC2)nc(N2CCOCC2)n1	inactive
CN1CCN(C(=O)C[C@H]2CC[C@@H]3[C@H](COC[C@@H](O)CN3Cc3ccc(Oc4ccccc4)cc3)O2)CC1	active
C[C@@H]1CN([C@@H](C)CO)C(=O)c2cc(NC(=O)CCCCCC(=O)Nc3ccccc3N)ccc2O[C@@H]1CN(C)CC1CCCCC1	inactive
C[C@@H]1CCCCO[C@H](CN(C)C(=O)Nc2cccc3ccccc23)[C@H](C)CN([C@H](C)CO)C(=O)c2cc(NS(=O)(=O)c3cn(C)cn3)ccc2O1	active
O=c1ccc(-c2ccncc2)n[nH]1	inactive
C[C@H](CO)N1C[C@H](C)[C@H](CN(C)S(=O)(=O)c2ccc(Cl)cc2)OCCCC[C@H](C)Oc2ccc(NS(=O)(=O)c3ccc(F)cc3)cc2C1=O	active
C[C@@H]1CN([C@H](C)CO)C(=O)c2cc(NS(=O)(=O)c3ccccc3)ccc2O[C@@H](C)CCCCO[C@H]1CN(C)C(=O)C1CCCCC1	inactive
O=C(C[C@@H]1C[C@@H]2c3cc(NC(=O)Cc4ccncc4)ccc3O[C@@H]2[C@H](CO)O1)NCc1cccc(F)c1	inactive
C[C@H](CO)N1C[C@H](C)[C@@H](CN(C)Cc2ccc(C(F)(F)F)cc2)Oc2ccc(NC(=O)Nc3ccc4c(c3)OCO4)cc2C1=O	inactive
Cc1noc(C)c1NC(=O)Nc1ccc2c(c1)C(=O)N([C@H](C)CO)C[C@@H](C)[C@H](CN(C)C(=O)Nc1ccc(C(F)(F)F)cc1)OCCCC[C@H](C)O2	inactive
C[C@@H]1CN([C@@H](C)CO)S(=O)(=O)c2ccc(C#CC3CCCCC3)cc2O[C@H]1CN(C)C(=O)Cc1ccncc1	inactive
COCCNC(=O)C[C@@H]1CC[C@@H]2[C@@H](COc3ccc(NC(=O)Nc4cccc(F)c4)cc3C(=O)N2C)O1	inactive
CN[C@@H]1[C@@H](O)[C@@H](O[C@@H]2[C@@H](O)[C@H](O[C@H]3O[C@H]([C@@H](C)NC)CC[C@H]3N)[C@@H](N)C[C@H]2N)OC[C@]1(C)O	inactive
O=C([C@@H]1[C@@H](CO)[C@@H]2Cn3c(cccc3=O)[C@@H]2N1CC1CCCC1)N1CCOCC1	inactive
O=C(/C=C/c1cc2c(cc1Br)OCCO2)c1c(-c2ccccc2)c2cc(Cl)ccc2[nH]c1=O	active
COc1ccccc1C#Cc1ccc2c(c1)O[C@H](CN(C)Cc1ccncc1)[C@H](C)CN([C@H](C)CO)S2(=O)=O	active
COc1ccc(NC(=O)Nc2ccc3c(c2)C(=O)N([C@H](C)CO)C[C@H](C)[C@@H](CN(C)Cc2ccc(Cl)c(Cl)c2)OCCCC[C@@H](C)O3)cc1	inactive
C[C@H](CO)N1C[C@H](C)[C@@H](CN(C)C(=O)Nc2ccc(F)cc2)Oc2c(NC(=O)Nc3cccc4ccccc34)cccc2C1=O	inactive
Cc1cc(C(=O)Nc2cccc3c2O[C@@H](CN(C)C(=O)Nc2c(C)noc2C)[C@@H](C)CN([C@@H](C)CO)C3=O)n(C)n1	inactive
